40 compounds from PubChem BioAssay (NCI) can be followed below.

The structures appear in SMILES notation. Compounds without any hit were thinned out: in the full panel of roughly 83,000, 20% have a hit.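 A percent growth of 40 corresponds to 60% growth inhibition; 0 means no net growth; -100 means all cells died. Active threshold: below 10.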 Activity calls are given as the source filed them.

For one test, the system named is SF-539 CNS. The test can be described thus: NCI-60 one-dose screen, 48 h (100 = growth as untreated, 0 = no growth, -100 = all killed). As to conditions: 10 µM unless noted.
For the compound `COc1ccc(-c2nnc(SCC(=O)Nc3ccc(C(=O)/C=C/c4cc(OC)c(OC)c(OC)c4)cc3)n2-c2ccccc2)cc1OC`, the growth is 1.43% [100 µM] (active).
On the same count and under the same terms, for `COc1ccc2cn3c4ccc(O)cc4[nH]c(=O)c3c2c1` the value was -9.1% (active).
As for `COc1ccc(/C=N/c2cc(C(C)(C)C)nn2-c2ccccc2)cc1`, the growth is 92.5% (inactive).
With `CCCCCCCCCCC1OC(C)CC(C)O1` (stereo not given), the growth was 103% (inactive).
`S=C(N/N=C/c1cc(Cl)cc(Cl)c1)NC12CC3CC(CC(C3)C1)C2`: the growth is 68.9% (inactive).
The same measure, in the same setting: next, `CCOC1=C(Cl)C(=O)C(OCC)=C(Cl)C1=O`: 101% (inactive); `COC(=O)/C=C1/CCCCC1(C)C(=O)OC` (stereo not given): 119% (inactive).
`CCCCCCCCCCC(C[N+](C)(C)C/C=C/c1ccccc1)C(O)c1ccccc1` (stereo not given): the growth was 40.5% (inactive).
Turning to `C=CC1CN2CCC1CC2C(O)c1ccnc2ccc(OC)cc12` (stereo not given), the growth was 98.3% (inactive).
Consider `CC(=O)c1ccc2c(c1)c1ccccc1n2C`, for which the growth is 108% (inactive).
Consider `CC(=O)Nc1nc(C)c(C(=O)NNS(=O)(=O)c2ccccc2)s1`, for which the growth is 101% (inactive).
Same read-out and setting: next, `Cc1cc2cn3c4ccc(O)cc4nc(N)c3c2cc1C`: 11.4% (inactive).
For `COc1cc(-c2nn(-c3ccc(NC(=O)Nc4ccc(Cl)c(Cl)c4)cc3)cc2-c2ccncc2)ccc1Cl`, the growth is 54% (inactive).
On to `CCOC(=O)c1sc(NS(=O)(=O)c2ccccc2)nc1C`, for which the growth was 101% (inactive).
`Clc1ccc(I)c2ccccc12`: the growth was 105% (inactive).
Still for that read-out and setting: for `N#Cc1c2cccnc2c2nnc3cc(Cl)c(Cl)cc3n12` the value was 35.1% (inactive); for `COc1ccc(C(=O)NCCNc2nccc(-c3c(-c4ccc(F)cc4)nc4sccn34)n2)cc1`, 79.1% (inactive); for `CC(O)CN(CC(C)O)N(CC(C)O)CC(C)O` (stereo not given), 105% (inactive).
In the case of `O=C(Nc1ccc(-n2cc(-c3ccncc3)c(-c3ccc(Cl)c(O)c3)n2)cc1)c1cc(C(F)(F)F)cc(C(F)(F)F)c1`, the growth was 50.9% (inactive).
Take `COc1cc(-c2nn(-c3ccc(NC(=O)c4cc(Cl)cc(Cl)c4)cc3)cc2-c2ccncc2)ccc1Cl`: the growth was 60.2% (inactive).
Same read-out and setting: next, `CCCCCCC(C)N(CC(C)(C)O)C(=O)c1ccc([N+](=O)[O-])cc1` (stereo not given): 108% (inactive).
For `COc1cc(-c2nn(-c3ccc(NC(=O)c4ccc(Cl)c(Cl)c4)cc3)cc2-c2ccncc2)ccc1Cl`, the growth was 47.7% (inactive).
Consider `COC(=O)[C@@H]1[C@H](O)[C@H](C)[C@H](O)[C@H](C)/C=C\C=C(C)C(=O)Nc2c(C)c(OC(C)=O)c3c(c2O)C(=O)C(C)=C2OCOC(=C23)C(C)=C[C@@](C)(O)[C@H](O)[C@@H](C)[C@H]1OC(C)=O`, for which the growth is 101% (inactive).
Same read-out and setting: for `C/C(=C\c1ccc2ccccc2c1)[N+](=O)[O-]` the value was 15.6% (inactive); for `Cc1cc2cn3c4ccc(O)cc4[nH]c(=O)c3c2cc1C`, 12% (inactive).
Turning to `COc1ccc(C(=O)N2N=C(c3ccc(Br)cc3)CC2c2cn(-c3ccccc3)nc2-c2ccccc2)cc1` (stereo not given), the growth was 92.4% (inactive).
With `O=CN/N=C/c1ccc(Cl)c([N+](=O)[O-])c1`, the growth is 22.2% (inactive).
`O=C1CCNC1`: the growth was 102% (inactive).
On to `O=c1[nH]c2cc(O)ccc2n2cc3c(F)cccc3c12`, for which the growth is 16.6% (inactive).
Turning to `O=C(CCC(=O)N(CCO)CCO)N(CCO)CCO`, the growth is 101% (inactive).
For `O=C(CCl)NC1c2ccccc2Oc2ccccc21`, the growth is 82.4% (inactive).
Take `CC(=O)N1CCN(CCNC(=O)n2cc(-c3ccncc3)c(-c3cc(O)cc(Cl)c3)n2)CC1`: the growth is 71.6% (inactive).
Same read-out and setting: for `CC(C)OCC1CO1` (stereo not given) the value was 95.1% (inactive); for `Oc1ccc(Br)cc1/C=N/NC(=S)NC12CC3CC(CC(C3)C1)C2`, 36.7% (inactive).
The same measure, in the same setting: next, `CC(=O)N1CCN(CCNC(=O)n2cc(-c3ccncc3)c(-c3ccc(O)c(Cl)c3)n2)CC1`: 101% (inactive); `CCOC(=O)/C(C#N)=C(/CC)OCC`: 113% (inactive).
Turning to `O=C1Nc2c(c(=O)n(-c3ccccc3)c3ccccc23)C(c2ccc(Cl)cc2)N1` (stereo not given), the growth was 77% (inactive).
As for `N=C(c1ccccc1)N(Cc1ccccc1)Cc1ccccc1`, the growth is 103% (inactive).
Turning to `COc1cccc(NC(=O)NCCNc2nccc(-c3c(-c4ccc(F)cc4)nc4sccn34)n2)c1`, the growth was 102% (inactive).
On the same count and under the same terms, for `Cc1ccc(NC(=O)CCl)cc1Cl` the value was 108% (inactive).

The next test deals with UACC-257 melanoma. The description is as above. The note with it: 10 µM unless noted.
As to `COc1ccc(-c2nnc(SCC(=O)Nc3ccc(C(=O)/C=C/c4cc(OC)c(OC)c(OC)c4)cc3)n2-c2ccccc2)cc1OC`, the growth was 22.1% [100 µM] (inactive).
With `COc1ccc2cn3c4ccc(O)cc4[nH]c(=O)c3c2c1`, the growth was 50.1% (inactive).
Same read-out and setting: next, `COc1ccc(/C=N/c2cc(C(C)(C)C)nn2-c2ccccc2)cc1`: 96.8% (inactive); `CCCCCCCCCCC1OC(C)CC(C)O1` (stereo not given): 113% (inactive); `S=C(N/N=C/c1cc(Cl)cc(Cl)c1)NC12CC3CC(CC(C3)C1)C2`: 83% (inactive).
On the same count and under the same terms, next, `CCOC1=C(Cl)C(=O)C(OCC)=C(Cl)C1=O`: 103% (inactive); `COC(=O)/C=C1/CCCCC1(C)C(=O)OC` (stereo not given): 98.4% (inactive).
Turning to `CCCCCCCCCCC(C[N+](C)(C)C/C=C/c1ccccc1)C(O)c1ccccc1` (stereo not given), the growth was 21% (inactive).
Take `C=CC1CN2CCC1CC2C(O)c1ccnc2ccc(OC)cc12` (stereo not given): the growth is 106% (inactive).
Take `CC(=O)c1ccc2c(c1)c1ccccc1n2C`: the growth was 104% (inactive).
As for `CC(=O)Nc1nc(C)c(C(=O)NNS(=O)(=O)c2ccccc2)s1`, the growth is 103% (inactive).
As to `Cc1cc2cn3c4ccc(O)cc4nc(N)c3c2cc1C`, the growth was 53.1% (inactive).
As to `COc1cc(-c2nn(-c3ccc(NC(=O)Nc4ccc(Cl)c(Cl)c4)cc3)cc2-c2ccncc2)ccc1Cl`, the growth was 56.5% (inactive).
On to `CCOC(=O)c1sc(NS(=O)(=O)c2ccccc2)nc1C`, for which the growth is 110% (inactive).
In the case of `Clc1ccc(I)c2ccccc12`, the growth is 101% (inactive).
Turning to `N#Cc1c2cccnc2c2nnc3cc(Cl)c(Cl)cc3n12`, the growth was 73.1% (inactive).
Take `COc1ccc(C(=O)NCCNc2nccc(-c3c(-c4ccc(F)cc4)nc4sccn34)n2)cc1`: the growth was 89% (inactive).
In the case of `CC(O)CN(CC(C)O)N(CC(C)O)CC(C)O` (stereo not given), the growth is 90.5% (inactive).
Still for that read-out and setting: next, `O=C(Nc1ccc(-n2cc(-c3ccncc3)c(-c3ccc(Cl)c(O)c3)n2)cc1)c1cc(C(F)(F)F)cc(C(F)(F)F)c1`: 63.2% (inactive); `COc1cc(-c2nn(-c3ccc(NC(=O)c4cc(Cl)cc(Cl)c4)cc3)cc2-c2ccncc2)ccc1Cl`: 102% (inactive); `CCCCCCC(C)N(CC(C)(C)O)C(=O)c1ccc([N+](=O)[O-])cc1` (stereo not given): 106% (inactive).
For the compound `COc1cc(-c2nn(-c3ccc(NC(=O)c4ccc(Cl)c(Cl)c4)cc3)cc2-c2ccncc2)ccc1Cl`, the growth is 110% (inactive).
`COC(=O)[C@@H]1[C@H](O)[C@H](C)[C@H](O)[C@H](C)/C=C\C=C(C)C(=O)Nc2c(C)c(OC(C)=O)c3c(c2O)C(=O)C(C)=C2OCOC(=C23)C(C)=C[C@@](C)(O)[C@H](O)[C@@H](C)[C@H]1OC(C)=O`: the growth was 106% (inactive).
As to `C/C(=C\c1ccc2ccccc2c1)[N+](=O)[O-]`, the growth is 68.9% (inactive).
For `Cc1cc2cn3c4ccc(O)cc4[nH]c(=O)c3c2cc1C`, the growth is 46.6% (inactive).
In the case of `COc1ccc(C(=O)N2N=C(c3ccc(Br)cc3)CC2c2cn(-c3ccccc3)nc2-c2ccccc2)cc1` (stereo not given), the growth is 79.6% (inactive).
As to `O=CN/N=C/c1ccc(Cl)c([N+](=O)[O-])c1`, the growth is 18.2% (inactive).
As for `O=C1CCNC1`, the growth was 95.8% (inactive).
Consider `O=c1[nH]c2cc(O)ccc2n2cc3c(F)cccc3c12`, for which the growth is 51.2% (inactive).
The same measure, in the same setting: for `O=C(CCC(=O)N(CCO)CCO)N(CCO)CCO` the value was 101% (inactive); for `O=C(CCl)NC1c2ccccc2Oc2ccccc21`, 63.6% (inactive).
For `CC(=O)N1CCN(CCNC(=O)n2cc(-c3ccncc3)c(-c3cc(O)cc(Cl)c3)n2)CC1`, the growth is -34% (active).
Same read-out and setting: for `CC(C)OCC1CO1` (stereo not given) the value was 102% (inactive); for `Oc1ccc(Br)cc1/C=N/NC(=S)NC12CC3CC(CC(C3)C1)C2`, 26.1% (inactive).
In the case of `CC(=O)N1CCN(CCNC(=O)n2cc(-c3ccncc3)c(-c3ccc(O)c(Cl)c3)n2)CC1`, the growth was 103% (inactive).
Still for that read-out and setting: next, `CCOC(=O)/C(C#N)=C(/CC)OCC`: 99.9% (inactive); `O=C1Nc2c(c(=O)n(-c3ccccc3)c3ccccc23)C(c2ccc(Cl)cc2)N1` (stereo not given): 118% (inactive); `N=C(c1ccccc1)N(Cc1ccccc1)Cc1ccccc1`: 94% (inactive).
On the same count and under the same terms, for `COc1cccc(NC(=O)NCCNc2nccc(-c3c(-c4ccc(F)cc4)nc4sccn34)n2)c1` the value was 119% (inactive); for `Cc1ccc(NC(=O)CCl)cc1Cl`, 90.5% (inactive).
